Test results published in the supplement of paper PMC10849652.
The full data set covers some 7,900 targets. This sample favours those with a hit. About 0.6% of all pairs of compound and target were hits.

Assays:
Assay in all cases: log2 fold change, soluble protein after heating vs DMSO (PISA); higher = thermal stabilisation; K562 cells, 10 uM, 30 min; active = over 0.2 and 3.5 SD of the protein, either way, in both replicates (recomputed)
[1] = compound: CC[C@@H]1C(=O)N(C)c2cnc(Nc3ccc(C(=O)NC4CCN(C)CC4)cc3OC)nc2N1C1CCCC1
Method in brief: (§1)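 Values are thermal stability changes relative to control samples and are taken from duplicates. They are stated as log2 fold changes. Before quantification by TMTpro 16plex LC-MS/MS with equalised channel sums, K562 cells at 2×10^6 cells/mL were treated with 10 μM compound for 30 min, heated in aliquots for 3 min across 48°C-58°C, pooled, extracted in PBS with 0.5% NP-40 at 4°C, and centrifuged at 21,000xg for 90 min to give the soluble supernatant.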

volasertib = compound: CC[C@@H]1C(=O)N(C)c2cnc(Nc3ccc(C(=O)N[C@H]4CC[C@H](N5CCN(CC6CC6)CC5)CC4)cc3OC)nc2N1C(C)C [volasertib]
Method in brief: as §1

[2] = compound: CC[C@H](C)N1C=C(C2=C(C=C(C=C21)C3=CN=C(C=C3)N4CCNCC4)C(=O)NCC5=C(C=C(NC5=O)C)C)C
Method in brief: as §1

epoxomicin = compound: CC[C@H](C)[C@@H](C(=O)N[C@@H]([C@@H](C)O)C(=O)N[C@@H](CC(C)C)C(=O)[C@]1(CO1)C)NC(=O)[C@H]([C@@H](C)CC)N(C)C(=O)C [epoxomicin]
Method in brief: as §1

[3] = compound: CCn1c(C(=O)N(C2CC2)C2CC2)cc2c3c(ncn3C)c(Nc3cc(C)n(C)n3)nc21
Method in brief: as §1

[4] = compound: CCn1cc(-c2ccnc3[nH]c(-c4cccc(CN(C)C)c4)cc23)c(-c2ccc(NC(=O)N(C)C)cc2)n1
Method in brief: as §1

[5] = compound: CN(C)CC(=O)Nc1ccc2[nH]c(=O)c3ccccc3c2c1
Method in brief: as §1

rosiglitazone = compound: CN(CCOC1=CC=C(C=C1)C[C@H]2C(=O)NC(=O)S2)C3=CC=CC=N3 (racemic) [rosiglitazone]
Method in brief: as §1

[6] = compound: CN1C2=C(C3=C1C(=O)N(N=C3)CC4=CC(=CC=C4)N)SC(=C2)S(=O)C
Method in brief: as §1

[7] = compound: CN1CCC(CNc2ccc3ncc(-c4cccc(OC(F)(F)F)c4)n3n2)CC1
Method in brief: as §1

Measured: log2 fold change

ADD3 (UniProt Q9UEY8)
Sequence of UniProt Q9UEY8 (Q9UEY8 whole entry, looked up): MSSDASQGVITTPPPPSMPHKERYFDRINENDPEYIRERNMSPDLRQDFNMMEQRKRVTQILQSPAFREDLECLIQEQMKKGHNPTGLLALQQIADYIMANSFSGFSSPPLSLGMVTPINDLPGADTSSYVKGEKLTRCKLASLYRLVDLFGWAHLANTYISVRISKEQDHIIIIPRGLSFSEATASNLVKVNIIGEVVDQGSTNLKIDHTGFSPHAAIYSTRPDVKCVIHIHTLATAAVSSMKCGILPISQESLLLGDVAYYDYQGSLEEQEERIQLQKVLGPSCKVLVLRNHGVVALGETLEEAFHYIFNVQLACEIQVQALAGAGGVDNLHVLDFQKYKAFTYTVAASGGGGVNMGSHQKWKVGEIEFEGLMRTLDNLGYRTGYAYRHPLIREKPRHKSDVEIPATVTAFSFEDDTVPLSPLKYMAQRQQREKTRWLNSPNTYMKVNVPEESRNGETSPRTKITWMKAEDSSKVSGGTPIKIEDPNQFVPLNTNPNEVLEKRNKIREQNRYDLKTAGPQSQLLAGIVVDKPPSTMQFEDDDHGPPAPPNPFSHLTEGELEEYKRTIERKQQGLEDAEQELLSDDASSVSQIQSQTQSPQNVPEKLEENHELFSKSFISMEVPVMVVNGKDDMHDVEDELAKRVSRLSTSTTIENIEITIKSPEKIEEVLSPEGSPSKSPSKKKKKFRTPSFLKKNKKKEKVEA
inactive: [1] 0.098 | volasertib 0.056 | [2] -0.024 | epoxomicin 0.014 | [3] 0.01 | [4] 0.054 | [5] -0.03 | rosiglitazone -0.006 | [6] -0.056 | [7] -0.023

BCCIP (UniProt Q9P287)
inactive: [1] -0.009 | volasertib -0.047 | [2] -0.005 | epoxomicin 0.092 | [3] -0.04 | [4] 0.033 | [5] 0.019 | rosiglitazone 0.042 | [6] 0.047 | [7] -0.043

ALDH6A1 (UniProt Q02252)
inactive: [1] 0.06 | volasertib -0.011 | [2] -0.059 | epoxomicin 0 | [3] 0.028 | [4] -0.06 | [5] -0.033 | rosiglitazone 0.093 | [6] -0.068 | [7] -0.004

BAP1 (UniProt Q92560)
inactive: [1] -0.037 | volasertib 0.13 | [2] 0 | epoxomicin -0.092 | [3] -0.019 | [4] 0.101 | [5] -0.093 | rosiglitazone 0.021 | [6] 0.047 | [7] 0.055

ATP6V0A2 (UniProt Q9Y487)
Sequence of UniProt Q9Y487 (Q9Y487 whole entry, looked up): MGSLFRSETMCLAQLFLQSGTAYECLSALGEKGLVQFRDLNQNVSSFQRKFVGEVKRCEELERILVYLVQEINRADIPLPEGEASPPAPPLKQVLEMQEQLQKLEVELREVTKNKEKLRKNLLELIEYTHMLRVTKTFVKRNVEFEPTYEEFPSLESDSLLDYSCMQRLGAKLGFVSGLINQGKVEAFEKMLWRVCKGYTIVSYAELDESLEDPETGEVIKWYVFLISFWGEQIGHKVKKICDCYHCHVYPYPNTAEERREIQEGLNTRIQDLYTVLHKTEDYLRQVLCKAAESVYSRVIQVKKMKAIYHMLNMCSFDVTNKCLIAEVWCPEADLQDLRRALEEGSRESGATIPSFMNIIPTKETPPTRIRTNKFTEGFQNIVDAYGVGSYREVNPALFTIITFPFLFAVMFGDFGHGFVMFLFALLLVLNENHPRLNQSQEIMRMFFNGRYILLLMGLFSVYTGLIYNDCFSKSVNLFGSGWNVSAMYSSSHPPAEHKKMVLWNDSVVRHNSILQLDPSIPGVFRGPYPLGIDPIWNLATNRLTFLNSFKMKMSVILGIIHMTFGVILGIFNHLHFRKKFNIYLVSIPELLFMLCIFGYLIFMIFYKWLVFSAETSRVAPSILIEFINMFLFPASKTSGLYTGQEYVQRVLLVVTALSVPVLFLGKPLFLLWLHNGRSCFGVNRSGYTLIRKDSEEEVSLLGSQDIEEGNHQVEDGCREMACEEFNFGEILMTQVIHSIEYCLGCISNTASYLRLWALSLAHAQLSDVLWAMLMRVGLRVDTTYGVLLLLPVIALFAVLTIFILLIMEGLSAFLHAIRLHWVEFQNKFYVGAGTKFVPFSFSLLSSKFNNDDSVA
inactive: [1] -0.039 | volasertib -0.039 | [2] 0.067 | epoxomicin 0.043 | [3] 0.007 | [4] 0.028 | [5] -0.034 | rosiglitazone -0.037 | [6] 0.006 | [7] -0.169

B4GALNT1 (UniProt Q00973)
inactive: [1] -0.243 | volasertib -0.097 | [2] -0.115 | epoxomicin -0.059 | [3] 0.078 | [4] 0.01 | [5] 0.143 | rosiglitazone 0.025 | [6] -0.103 | [7] 0.173

ALDH2 (UniProt P05091)
inactive: [1] -0.025 | volasertib 0.06 | [2] -0.009 | epoxomicin -0.038 | [3] -0.017 | [4] -0.042 | [5] 0.029 | rosiglitazone 0.058 | [6] -0.048 | [7] -0.006

BRIX1 (UniProt Q8TDN6)
inactive: [1] 0.166 | volasertib 0.317 | [2] 0.048 | epoxomicin -0.343 | [3] -0.041 | [4] 0.31 | [5] -0.143 | rosiglitazone -0.266 | [6] 0.36 | [7] 0.481

ASS1 (UniProt P00966)
Sequence of UniProt P00966 (P00966 whole entry, looked up): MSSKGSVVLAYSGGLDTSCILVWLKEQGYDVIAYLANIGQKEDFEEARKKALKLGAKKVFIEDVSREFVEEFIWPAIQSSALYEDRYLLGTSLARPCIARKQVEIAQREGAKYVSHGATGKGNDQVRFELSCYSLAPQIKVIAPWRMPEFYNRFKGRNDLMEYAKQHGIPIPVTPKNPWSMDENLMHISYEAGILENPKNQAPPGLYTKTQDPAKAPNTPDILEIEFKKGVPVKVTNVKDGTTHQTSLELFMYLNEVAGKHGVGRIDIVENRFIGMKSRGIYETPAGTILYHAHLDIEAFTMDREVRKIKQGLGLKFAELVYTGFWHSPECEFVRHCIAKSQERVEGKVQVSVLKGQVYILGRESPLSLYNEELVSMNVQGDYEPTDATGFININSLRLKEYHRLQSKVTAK
inactive: [1] 0.02 | volasertib 0.024 | [2] 0.412 | epoxomicin 0.025 | [3] -0.024 | [4] 0.04 | [5] -0.072 | rosiglitazone 0.071 | [6] 0.025 | [7] -0.005

BLVRB (UniProt P30043)
inactive: [1] 0.008 | volasertib 0.046 | [2] 0.012 | epoxomicin 0.161 | [3] 0.023 | [4] -0.078 | [5] 0.014 | rosiglitazone 0.017 | [6] -0.049 | [7] 0.127

ANAPC2 (UniProt Q9UJX6)
active: volasertib -0.338
inactive: [1] -0.071 | [2] 0.023 | epoxomicin -0.031 | [3] -0.027 | [4] -0.018 | [5] 0.004 | rosiglitazone 0.191 | [6] 0.03 | [7] -0.001

ATP6V0A1 isoform 3 (UniProt Q93050)
inactive: [1] -0.056 | volasertib 0.174 | [2] -0.01 | epoxomicin 0.044 | [3] 0.034 | [4] -0.054 | [5] -0.009 | rosiglitazone -0.017 | [6] 0.239 | [7] -0.137

B4GALT1 (UniProt P15291)
Sequence of UniProt P15291 (P15291 whole entry, looked up): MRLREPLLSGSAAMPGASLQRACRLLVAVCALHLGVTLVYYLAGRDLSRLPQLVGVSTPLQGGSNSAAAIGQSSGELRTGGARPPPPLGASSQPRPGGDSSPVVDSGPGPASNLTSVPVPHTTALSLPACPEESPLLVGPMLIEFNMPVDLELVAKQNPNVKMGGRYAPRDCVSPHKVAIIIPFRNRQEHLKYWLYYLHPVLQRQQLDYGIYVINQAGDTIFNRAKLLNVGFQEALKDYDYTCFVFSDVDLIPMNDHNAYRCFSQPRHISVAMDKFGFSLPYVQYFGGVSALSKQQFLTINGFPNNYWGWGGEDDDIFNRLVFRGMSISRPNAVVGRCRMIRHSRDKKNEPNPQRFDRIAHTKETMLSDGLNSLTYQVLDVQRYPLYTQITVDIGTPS
inactive: [2] 0.033 | epoxomicin 0.051 | [3] 0.041 | [4] -0.048 | [5] -0.03 | rosiglitazone 0.072 | [6] -0.081
active: [1] -0.324 | volasertib -0.571 | [7] -0.28

ABHD11 (UniProt Q8NFV4)
inactive: [1] -0.077 | volasertib -0.127 | [2] -0.003 | epoxomicin 0.272 | [3] 0.045 | [4] 0.086 | [5] 0.007 | rosiglitazone -0.016 | [6] -0.033 | [7] -0.126

BRD4 (UniProt O60885)
inactive: [2] -0.007 | epoxomicin 0.136 | [3] -0.016 | [5] 0.169 | rosiglitazone -0.01 | [6] -0.09 | [7] -0.062
active: [1] 1.89 | volasertib 2.02 | [4] 0.597

ABCB6 (UniProt Q9NP58)
inactive: [1] -0.131 | volasertib -0.051 | [2] 0.001 | epoxomicin -0.009 | [3] 0 | [4] -0.019 | [5] 0.061 | rosiglitazone 0.027 | [6] -0.053 | [7] -0.123

ADRM1 (UniProt Q16186)
Sequence of UniProt Q16186 (Q16186 whole entry, looked up): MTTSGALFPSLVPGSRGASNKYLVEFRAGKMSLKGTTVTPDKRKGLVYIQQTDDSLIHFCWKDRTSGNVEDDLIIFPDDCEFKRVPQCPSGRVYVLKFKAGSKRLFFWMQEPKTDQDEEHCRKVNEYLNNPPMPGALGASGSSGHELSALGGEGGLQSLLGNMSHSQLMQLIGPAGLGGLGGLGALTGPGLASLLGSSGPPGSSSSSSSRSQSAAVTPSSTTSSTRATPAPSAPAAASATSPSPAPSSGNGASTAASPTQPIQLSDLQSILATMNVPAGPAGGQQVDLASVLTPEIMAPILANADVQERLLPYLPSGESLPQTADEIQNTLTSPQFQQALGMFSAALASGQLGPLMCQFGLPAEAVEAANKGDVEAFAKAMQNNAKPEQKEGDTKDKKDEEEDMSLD
inactive: [1] 0.122 | volasertib 0.197 | [2] 0.024 | epoxomicin -0.083 | [3] 0.04 | [4] -0.013 | [5] -0.006 | rosiglitazone 0 | [6] 0.045 | [7] 0.062

ACIN1 (UniProt Q9UKV3)
Sequence of UniProt Q9UKV3 (Q9UKV3 whole entry, looked up): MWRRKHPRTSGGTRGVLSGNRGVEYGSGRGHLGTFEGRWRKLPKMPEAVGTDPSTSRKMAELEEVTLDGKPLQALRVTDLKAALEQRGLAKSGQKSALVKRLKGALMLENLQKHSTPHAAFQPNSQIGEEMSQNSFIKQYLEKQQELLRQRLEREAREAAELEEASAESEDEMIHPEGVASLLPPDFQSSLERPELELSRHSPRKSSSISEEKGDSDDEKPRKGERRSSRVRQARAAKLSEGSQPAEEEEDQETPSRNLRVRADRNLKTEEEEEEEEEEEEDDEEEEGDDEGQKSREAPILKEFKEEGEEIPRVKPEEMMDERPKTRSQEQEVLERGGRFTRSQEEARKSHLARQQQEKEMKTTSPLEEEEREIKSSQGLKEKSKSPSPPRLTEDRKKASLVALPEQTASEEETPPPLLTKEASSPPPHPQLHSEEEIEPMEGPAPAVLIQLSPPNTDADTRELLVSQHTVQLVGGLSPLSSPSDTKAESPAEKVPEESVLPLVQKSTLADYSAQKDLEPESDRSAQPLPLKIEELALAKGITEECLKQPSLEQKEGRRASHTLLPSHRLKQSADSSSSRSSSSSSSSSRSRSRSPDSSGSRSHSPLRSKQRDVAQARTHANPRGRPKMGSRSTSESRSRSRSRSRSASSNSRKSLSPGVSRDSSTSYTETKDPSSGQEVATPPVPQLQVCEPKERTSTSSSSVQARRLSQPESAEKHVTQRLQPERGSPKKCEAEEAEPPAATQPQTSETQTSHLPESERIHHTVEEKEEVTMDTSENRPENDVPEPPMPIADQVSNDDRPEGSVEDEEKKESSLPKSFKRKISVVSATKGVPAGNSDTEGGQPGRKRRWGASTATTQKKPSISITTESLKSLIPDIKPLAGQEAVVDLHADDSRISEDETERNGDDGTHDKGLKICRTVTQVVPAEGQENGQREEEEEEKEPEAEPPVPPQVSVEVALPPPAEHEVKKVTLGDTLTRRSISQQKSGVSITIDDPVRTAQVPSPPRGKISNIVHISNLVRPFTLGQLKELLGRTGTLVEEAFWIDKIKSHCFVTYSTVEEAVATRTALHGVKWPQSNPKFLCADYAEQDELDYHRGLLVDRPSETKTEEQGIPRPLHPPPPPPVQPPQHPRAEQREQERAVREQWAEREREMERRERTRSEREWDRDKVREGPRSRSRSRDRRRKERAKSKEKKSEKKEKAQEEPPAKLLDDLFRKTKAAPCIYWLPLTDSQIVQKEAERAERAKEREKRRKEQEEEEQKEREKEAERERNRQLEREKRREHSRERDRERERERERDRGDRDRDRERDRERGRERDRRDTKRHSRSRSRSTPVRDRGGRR
inactive: [1] -0.017 | volasertib -0.056 | [2] -0.012 | epoxomicin -0.048 | [3] -0.057 | [4] 0.004 | [5] -0.034 | rosiglitazone 0.008 | [6] -0.021 | [7] -0.097

ACSL1 (UniProt P33121)
inactive: [1] -0.09 | volasertib -0.183 | [2] 0.012 | epoxomicin 0.018 | [3] 0.05 | [4] -0.031 | [5] 0 | rosiglitazone 0.003 | [6] -0.064
active: [7] -0.393

AGPS (UniProt O00116)
active: [7] -0.212
inactive: [1] -0.005 | volasertib -0.021 | [2] 0.002 | epoxomicin 0.031 | [3] 0.018 | [4] -0.102 | [5] 0.039 | rosiglitazone 0.055 | [6] -0.09

ACSL5 isoform 3 (UniProt Q9ULC5)
inactive: [1] -0.013 | volasertib -0.088 | [2] 0.029 | epoxomicin 0.005 | [3] 0.03 | [4] -0.068 | [5] -0.084 | rosiglitazone -0.009 | [6] -0.216
active: [7] -0.361

ATP13A3 (UniProt Q9H7F0)
active: [7] -0.401
inactive: [1] -0.085 | volasertib 0.077 | [2] 0.016 | epoxomicin 0 | [3] -0.014 | [4] -0.022 | [5] -0.012 | rosiglitazone 0.128 | [6] -0.011

AKAP8 (UniProt O43823)
active: volasertib -0.268
inactive: [1] 0.069 | [2] -0.017 | epoxomicin 0.003 | [3] 0.02 | [4] 0.026 | [5] -0.03 | rosiglitazone 0.017 | [6] 0 | [7] -0.131

BYSL (UniProt Q13895)
Sequence of UniProt Q13895 (Q13895 whole entry, looked up): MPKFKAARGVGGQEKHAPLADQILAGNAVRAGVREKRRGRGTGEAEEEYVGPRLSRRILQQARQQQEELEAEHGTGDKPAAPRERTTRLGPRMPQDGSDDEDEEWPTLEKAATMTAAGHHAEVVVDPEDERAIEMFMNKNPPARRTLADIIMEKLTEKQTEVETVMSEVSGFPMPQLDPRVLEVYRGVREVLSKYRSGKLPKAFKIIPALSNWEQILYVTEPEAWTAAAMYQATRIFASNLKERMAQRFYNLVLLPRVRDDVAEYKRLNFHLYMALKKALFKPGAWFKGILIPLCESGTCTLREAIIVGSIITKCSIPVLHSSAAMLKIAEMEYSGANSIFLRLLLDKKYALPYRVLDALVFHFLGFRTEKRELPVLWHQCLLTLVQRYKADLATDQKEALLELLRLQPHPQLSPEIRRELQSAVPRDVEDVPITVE
inactive: [1] -0.009 | volasertib -0.113 | [2] 0.072 | epoxomicin 0.118 | [3] -0.077 | [4] 0.053 | [5] 0.079 | rosiglitazone 0.045 | [6] 0.09 | [7] 0.053

ACTR1B (UniProt P42025)
inactive: [1] 0.081 | volasertib 0.048 | [2] 0.01 | epoxomicin -0.008 | [3] -0.014 | [5] 0.021 | rosiglitazone -0.033 | [6] -0.089 | [7] 0.306
active: [4] -0.581

AGPAT1 (UniProt Q99943)
Sequence of UniProt Q99943 (Q99943 whole entry, looked up): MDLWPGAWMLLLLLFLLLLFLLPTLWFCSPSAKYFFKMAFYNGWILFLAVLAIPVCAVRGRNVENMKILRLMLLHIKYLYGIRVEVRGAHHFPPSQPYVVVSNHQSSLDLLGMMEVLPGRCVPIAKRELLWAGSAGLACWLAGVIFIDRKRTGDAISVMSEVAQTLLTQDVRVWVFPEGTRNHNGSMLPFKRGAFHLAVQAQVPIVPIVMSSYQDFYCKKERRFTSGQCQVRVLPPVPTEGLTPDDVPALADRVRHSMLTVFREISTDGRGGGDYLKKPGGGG
active: volasertib -0.243 | [7] 0.315
inactive: [1] -0.032 | [2] 0.015 | epoxomicin -0.056 | [3] -0.007 | [4] -0.006 | [5] 0.032 | rosiglitazone -0.011 | [6] -0.102

BCCIP isoform 2 (UniProt Q9P287)
inactive: [1] -0.037 | volasertib -0.038 | [2] 0.044 | epoxomicin 0.019 | [3] 0.023 | [4] 0.022 | [5] 0.026 | rosiglitazone 0.021 | [6] -0.042 | [7] -0.028

ACP2 (UniProt P11117)
inactive: [1] -0.156 | volasertib -0.151 | [2] -0.068 | epoxomicin 0.019 | [3] 0.004 | [4] -0.02 | [5] -0.029 | rosiglitazone 0.006 | [6] 0.013 | [7] -0.14

ARAF (UniProt P10398)
inactive: [1] 0.053 | volasertib 0.311 | [2] 0.129 | epoxomicin 0.013 | [3] -0.041 | [4] -0.002 | [5] 0.054 | rosiglitazone 0.047 | [6] -0.025 | [7] -0.132

AHCYL1 (UniProt O43865)
inactive: [1] 0.021 | volasertib 0.036 | [2] -0.099 | epoxomicin -0.007 | [3] -0.027 | [4] -0.097 | [5] 0.018 | rosiglitazone 0.018 | [6] -0.115 | [7] -0.063
